# Bioassay records (PubChem)
# Pin1 inhibitor – qHTS Assay to Find Inhibitors of Pin1. Potency, µM (titrated, usually from 115 µM), for the others: top-dose activity, negative = inhibition, hits mostly inhibitors. hit rate 0.009% among 390,000. Pin1 FP peptide displacement, HiFluor488, 10 min; active means well fitted inhibition curve with a large enough effect in the polarisation, with a control signal flat, not every such curve was filed as active; inconclusive means small, poorly fitted or top-dose-only effect, or effect the other way, or a change in a side signal; inactive means no such curve, though single readings can be large or run the other way; the % refers to the polarisation; further: potency means the concentration at half of the fitted maximal effect; on the % scale 0 is the no-effect control and ±100 the full control effect
# Target sequence (Q13526 whole entry, looked up): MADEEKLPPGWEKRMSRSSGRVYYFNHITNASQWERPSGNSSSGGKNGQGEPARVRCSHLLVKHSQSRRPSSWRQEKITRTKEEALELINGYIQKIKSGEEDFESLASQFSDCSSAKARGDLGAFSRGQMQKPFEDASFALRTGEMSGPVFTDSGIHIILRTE
# Tb PGK inh – qHTS Assay to Find Inhibitors of Phosphoglycerate Kinase; Phosphoglycerate kinase, glycosomal (Trypanosoma brucei brucei), P07378; PGK/GAPDH coupled, Kinase-Glo luminescence, 60 min; Potency, µM (doses to about 57.5 µM), for the others: at the top dose activity change, negative = inhibition, actives largely listed as inhibitors; hit rate 0.043% among 380,000; further: potency means the concentration at half of the fitted maximal effect; on the % scale 0 is the no-effect control and ±100 the full control effect; nearly all actives have a fitted effect of over 60% in size
#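 Luminescent ATP detection (Kinase-Glo Plus) follows a 60-minute room-temperature incubation, with wells lacking PGK as controls. Buffer: 100 mM TEA (pH 7.6), 5 mM MgCl2, 0.01% Tween-20. Coupling enzyme GAPDH (100 nM final) supplies unstable 1,3-BPG in-well.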
# Tb PFK inh-1 – qHTS Assay to Find Inhibitors of T. brucei phosphofructokinase. ATP-dependent 6-phosphofructokinase (Trypanosoma brucei brucei), O15648. T. brucei PFK, ADP-Glo luminescence. Potency, µM (doses to about 57.5 µM), for inactives: at the top dose activity, negative = inhibition, hits mostly inhibitors. hit rate 0.17% among 330,000. AID 485367, 2010;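 further: potency means the concentration at half of the fitted maximal effect; 0% = uninhibited 1x PFK enzyme wells and -100% = no-enzyme wells; nearly all actives have a fitted effect of over 60% in size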
#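 In TEA buffer at pH 8.0 with 5 mM MgCl2, enzyme (1.25 nM) converted F6P (0.5 mM) and ATP (0.1 mM) for 45 min at room temperature. ADP product was read by luciferase luminescence.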
# PI4K2A inh – qHTS for small molecular inhibitors of PI4K2A | purified PI4K2A, ADP-Glo luminescence, 1 h; active compounds read low | Phosphatidylinositol 4-kinase type 2-alpha (Homo sapiens), Q9BTU6 | activity change, negative = inhibition, % at 76.9 µM | hit rate 0.13% among 420,000 | AID 1346378, 2018; in the data active means activity change below about -50%; inconclusive means mostly about -30% to -49%;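 further: -100% = wells without enzyme as full effect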
#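 In this quantitative HTS, ADP production by PI4K2A was quantified luminescently after 1 h at ambient temperature; 100 microM adenosine served as plate-quality control.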
# PI5P4Ka inh – qHTS for Inhibitors of phosphatidylinositol 5-phosphate 4-kinase (PI5P4K); Phosphatidylinositol 5-phosphate 4-kinase type-2 alpha (Homo sapiens), P48426; PI5P4Kalpha enzyme, ADP-Glo luminescence, 60 min; active compounds read low; max response, %; hit rate 1.2% among 330,000; AID 652105, 2013; active means max response of -50% or lower; inconclusive means between -30% and -50%; inactive means -30% or higher; further: value at the top dose of about 77 µM; on the % scale 0 is the no-effect control and ±100 the full control effect
# Target sequence (P48426 whole entry, looked up): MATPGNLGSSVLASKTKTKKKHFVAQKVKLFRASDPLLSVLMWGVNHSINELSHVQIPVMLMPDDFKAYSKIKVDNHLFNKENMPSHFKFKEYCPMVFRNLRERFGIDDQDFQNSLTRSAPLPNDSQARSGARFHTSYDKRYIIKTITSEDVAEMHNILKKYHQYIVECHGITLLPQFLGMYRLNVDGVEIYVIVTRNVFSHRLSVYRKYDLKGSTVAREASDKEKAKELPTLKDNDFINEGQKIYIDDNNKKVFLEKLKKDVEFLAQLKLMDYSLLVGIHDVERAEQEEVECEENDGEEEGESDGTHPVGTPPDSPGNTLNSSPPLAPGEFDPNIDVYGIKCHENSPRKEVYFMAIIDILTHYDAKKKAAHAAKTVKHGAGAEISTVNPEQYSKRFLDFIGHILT
#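 Enzyme plus substrate dispensed, test compounds pinned in, then ATP (5 microM final) added. After 60 min at RT, ADP-Glo reagent 1 for 45 min and reagent 2 for 30 min preceded luminescence imaging.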
# TbPFK ATP – Tb PFK orthogonal confirmatory assay using ATP depletion (Kinase-Glo Plus) as an alternative measure of Tb PFK activity: Hit Validation; Potency, µM (highest dose often 57.5 µM), without a hit: at the highest dose inhibition; Tb PFK enzyme, ATP depletion, Kinase-Glo Plus luminescence; AID 504636, 2011; hit rate 47% among 1,100; shares compounds with Tb PFK inh-1; calls by dose curve; further: potency means the concentration at half of the fitted maximal effect; nearly all actives have a fitted effect of over 60% in size
# Tb PFK inh-2 – Inhibitors of T. brucei phosphofructokinase: Hit Validation; hit rate 41% among 1,100; Potency, µM (series often up to 57.5 µM), without a hit: at the highest dose activity change, negative = inhibition, actives largely listed as inhibitors; shares compounds with Tb PFK inh-1; purified T. brucei PFK, ADP-Glo luminescence, 45 min;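 further: potency means the concentration at half of the fitted maximal effect; plate controls were full PFK enzyme control for no effect and no enzyme control for full effect; nearly all actives have a fitted effect of over 60% in size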
# Active calls of the source: *; i = inactive; ? = inconclusive; / = not tested or not shown. This excerpt belongs to a sample that is enriched for hits. Unless noted, the call rests on the fitted dose curve; in most records, active means well fitted curve in the direction sought with a large enough effect; inconclusive means small, poorly fitted or top-dose-only effect, or another doubt; inactive means no such curve, though single readings can be large; an effect the other way counts as inactive or inconclusive.
SMILES,Pin1 inhibitor,Tb PGK inh,Tb PFK inh-1,PI4K2A inh,PI5P4Ka inh,TbPFK ATP,Tb PFK inh-2
CCN[C@@H](C)Cc1ccccc1,/,/,/,i,/,/,/
COc1cc(C[C@@H](C)N)c(OC)cc1Br,/,/,/,i,/,/,/
Cc1ccc(NC2=C(NC(=O)c3ccccc3)C(=O)c3ccccc3C2=O)cc1Cl,-4%,i,?,-20,-52*,?,6.7µM*
O=C(CCC(=O)N1CCN(c2cccc(Cl)c2)CC1)N1CCN(c2ccccc2)CC1,-4%,i,?,-4,8,?,?
Clc1ccc(CNc2cnccn2)cc1Cl,-1%,0%,6.7µM*,-1,2,5.4µM*,9.5µM*
Cc1cc(/C=C2\C(=O)NC(=O)N(Cc3ccco3)C2=O)c(C)n1-c1ccc(C(=O)O)cc1,15%,?,-1%,-11,?,/,/
O=C(O)c1cccc2c1C(=O)c1cc(Br)ccc1S2(=O)=O,1%,0%,?,-2,0,-29%,?
O=C(COc1ccc(Br)cc1)Nc1ccc(Cl)cc1C(=O)c1ccccc1,2%,-8%,/,9,/,/,/
O=c1c2ccccc2sn1-c1cc(S(=O)(=O)N2CCOCC2)ccc1N1CCOCC1,-4%,5%,13µM*,-1,/,?,21µM*
COC(=O)CSc1cc([N+](=O)[O-])cc2c1c(C1OCCO1)nn2-c1ccccc1,?,-2%,2%,2,3,/,/
CN(C)S(=O)(=O)c1cc(NC(=O)COC(=O)Cc2ccccc2)ccc1Cl,4%,-12%,-1%,-8,-11,/,/
O=C(N/N=C/c1ccc2c(c1)OCO2)C1COc2ccccc2O1 (stereo unspecified),-1%,/,?,2,/,19µM*,21µM*
O=c1c(O)c(-c2cc(O)c(O)c(O)c2)oc2cc(O)cc(O)c12,?,?,8.5µM*,-1,-90*,1.9µM*,3.8µM*
CC(C)CN1C(=S)SC(C)(C)C1n1oc(=O)n(-c2ccc(Cl)cc2)c1=O (stereo unspecified),19%,/,27µM*,4,/,3%,-4%
CCOP(=O)(OCC)C(O)c1ccccc1 (stereo unspecified),4%,7%,-4%,-1,1,/,/
CC(NC(=O)OCc1ccccc1)P(=O)(Oc1ccccc1)Oc1ccccc1 (stereo unspecified),/,/,/,7,/,/,/
CC(=O)Nc1ccccc1C(=O)OCC(=O)c1ccc2ccccc2c1,15%,-1%,3%,-9,/,/,/
CN(C)c1ccc(C=C2C(=O)NC(=O)NC2=O)cc1,-1%,-9%,/,-11,?,/,/
C#CCOC(C(=O)OCCN(C)C)(c1ccccc1)c1ccccc1,/,/,/,-4,/,/,/
CCc1nnc(NS(=O)(=O)c2ccc(NC(=S)NC(=O)/C=C/c3ccc(OC)cc3)cc2)s1,-13%,?,?,4,-10,?,?
C[N+]1(CCF)[C@@H]2CC[C@H]1CC(OC(=O)C(O)(c1ccccc1)c1ccccc1)C2 (stereo partly specified),/,/,/,-3,/,/,/
CCOC(=O)N1CCN(c2ccc(Cl)c(Cl)c2)CC1,-5%,i,?,1,/,/,/
O=S(=O)(NCc1nnc2c(C(F)(F)F)cc(Cl)cn12)c1ccccc1,32%,-3%,0%,3,5,/,/
O=C(/C=C/c1ccco1)OCC(=O)N1CCCCC1,-2%,-3%,?,2,11,6µM*,?
ClCCCN1CCN(c2cccc(Cl)c2)CC1,/,/,/,-4,/,/,/
SMILES,Pin1 inhibitor,Tb PGK inh,Tb PFK inh-1,PI4K2A inh,PI5P4Ka inh,TbPFK ATP,Tb PFK inh-2
O=c1cc2c(=O)oc3cc(O)c(O)oc3c2c(O)c1O,/,?,7.6µM*,3,-75*,1.2µM*,1.3µM*
CCOc1cc(C=C2C(=O)NC(=O)NC2=O)ccc1OCC(=O)N1CCOCC1,-1%,i,21%,-10,?,/,/
O=C(NCCCN1CCCCCC1)c1ccc(CS(=O)(=O)Cc2ccccc2F)o1,5%,6%,?,3,-8,-31%,?
Cc1ccc(Cl)cc1NC(=O)N(Cc1ccc2c(c1)OCO2)C1CCN(Cc2ccccc2)CC1,6%,5%,/,3,/,/,/
O=C1CCC/C(=N/NC(=O)c2cc(NS(=O)(=O)c3cccs3)cc(NS(=O)(=O)c3cccs3)c2)C1,3%,-16%,?,-9,?,21µM*,?
O=C(NNC(=O)c1ccncc1)Nc1ccc([N+](=O)[O-])cc1,-1%,6%,?,0,2,?,?
COc1cccc2c1NC(C(=O)O)C1CC=CC21 (stereo unspecified),/,?,?,-21,-96*,?,?
COC(=O)[C@H]1[C@H]2C[C@@H]3c4[nH]c5cc(OC)ccc5c4CCN3C[C@H]2C[C@@H](OC(=O)/C=C/c2cc(OC)c(OC)c(OC)c2)[C@@H]1OC,?,1%,-4%,4,-9,/,/
Cc1cc(NC(=O)COC(=O)c2c(C)nn(Cc3ccccc3)c2C)no1,2%,-1%,4%,-7,-2,/,/
CCOC(=O)c1c(-c2ccc(OC)cc2)oc2ccc(OC(=O)N(C)C)cc12,0%,-1%,-1%,1,4,/,/
O=C(OCc1cccc(C(F)(F)F)c1)c1ccc[nH]c1=O,-6%,-8%,6µM*,1,2,3µM*,5.4µM*
CN1CCN(c2ccc3c(c2)S(=O)(=O)c2ccccc2C3=O)CC1,?,-2%,/,-1,6,/,/
Cc1nnc(SCc2ccc(Cl)c(Cl)c2)s1,-2%,15%,24µM*,3,-7,11µM*,13µM*
O=C(NC(CCC(O)CO)P(=O)(Oc1ccccc1)Oc1ccccc1)OCc1ccccc1 (stereo unspecified),/,/,/,3,/,/,/
